Some of the results follow. No count for the full screen is at hand.
Target: furin, P09958
Assay: furin cleavage Z-score vs untreated control; higher = more cleavage, active = 3.5 or more, inactive = 1 or less, 8 variable residues between constant flanks
Procedure, shortened: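 The cleavage Z-score was derived for purified furin acting on 8-mer peptides held on magnetic beads and fused to a cDNA oligonucleotide. Digests lasted 7.5, 15 or 30 min at 1:10 enzyme:substrate in 50 mM HEPES pH 7.5 with CaCl2 and NaCl. Sequencing counts of released DNA, log-transformed against furin-free reactions, were lowess-adjusted and scaled by median absolute deviation.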

furin, P09958, sequence (P09958 whole entry): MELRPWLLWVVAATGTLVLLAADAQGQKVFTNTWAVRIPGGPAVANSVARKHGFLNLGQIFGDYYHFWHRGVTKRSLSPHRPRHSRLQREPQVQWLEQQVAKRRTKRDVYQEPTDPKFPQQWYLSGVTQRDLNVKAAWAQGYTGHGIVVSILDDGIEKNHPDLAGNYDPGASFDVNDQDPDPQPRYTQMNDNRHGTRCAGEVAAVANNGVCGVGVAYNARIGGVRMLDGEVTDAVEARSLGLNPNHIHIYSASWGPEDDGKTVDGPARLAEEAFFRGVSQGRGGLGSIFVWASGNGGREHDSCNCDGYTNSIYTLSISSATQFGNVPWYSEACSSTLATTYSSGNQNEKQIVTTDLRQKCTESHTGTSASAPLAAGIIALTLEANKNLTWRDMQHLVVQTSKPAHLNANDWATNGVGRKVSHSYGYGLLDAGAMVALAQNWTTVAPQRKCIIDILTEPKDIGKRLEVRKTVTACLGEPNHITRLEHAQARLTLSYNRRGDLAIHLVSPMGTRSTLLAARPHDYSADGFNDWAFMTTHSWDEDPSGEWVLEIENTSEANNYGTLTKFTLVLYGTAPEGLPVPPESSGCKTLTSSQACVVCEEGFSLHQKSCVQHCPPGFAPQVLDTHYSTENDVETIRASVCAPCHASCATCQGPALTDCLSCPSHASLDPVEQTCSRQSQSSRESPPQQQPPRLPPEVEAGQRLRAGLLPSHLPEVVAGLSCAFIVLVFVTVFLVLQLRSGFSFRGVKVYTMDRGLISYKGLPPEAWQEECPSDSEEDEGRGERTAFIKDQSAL

Sequence	furin cleavage Z-score (7.5 min)	furin cleavage Z-score (15 min)	furin cleavage Z-score (30 min)
CANVCCSMSYAGNASASA [HC2001]	0.0522 (inactive)	1.55	1.28
CAMHLQGPEDAGNASASA [NG10]	0.395 (inactive)	-0.679 (inactive)	-0.939 (inactive)
CALAAKLVALAGNASASA [HC862]	1.87	-0.745 (inactive)	0.749 (inactive)
CAPVVHGCPLAGNASASA [HC1315]	-0.719 (inactive)	-0.657 (inactive)	-0.124 (inactive)
CAVCGAPPCVAGNASASA [HC442]	1.21	0.519 (inactive)	0.314 (inactive)
CAEVVTKTWVAGNASASA [HC151]	-0.0944 (inactive)	0.88 (inactive)	-0.37 (inactive)
CAEVAASCGGAGNASASA [HC567]	-0.691 (inactive)	-0.994 (inactive)	-0.368 (inactive)
CAHRFAPPCKAGNASASA [HC1226]	-2.1 (inactive)	-0.755 (inactive)	0.739 (inactive)
CARAKRSSKMAGNASASA [FS-3181]	5.7 (active)	7.55 (active)	8.74 (active)
CARAKKGLGMAGNASASA [FS-2128]	1.05	0.216 (inactive)	0.932 (inactive)
CARAKRSVHFAGNASASA [FS-2640]	-0.56 (inactive)	-0.574 (inactive)	1.29
CATTPCSGMWAGNASASA [HC1906]	0.488 (inactive)	0.804 (inactive)	-1.44 (inactive)
CAHPVTKYIMAGNASASA [HC980]	-1.79 (inactive)	0.202 (inactive)	-0.88 (inactive)
CAAFRRGVTKAGNASASA [FS-1876]	-0.242 (inactive)	-0.144 (inactive)	-1.52 (inactive)
CAPAKRPKRKAGNASASA [FS-1470]	11.2 (active)	12 (active)	9.89 (active)
CAPAQRTKRKAGNASASA [FS-836]	10.3 (active)	11.5 (active)	9.82 (active)
CAPRPISYLKAGNASASA [HC738]	0.812 (inactive)	1.42	0.555 (inactive)
CAPTARPKRKAGNASASA [FS-913]	4.97 (active)	4.54 (active)	4.32 (active)
CAKAEREKRKAGNASASA [FS-807]	0.64 (inactive)	0.758 (inactive)	1.86
CAFAPPCKPLAGNASASA [HC1227]	-0.328 (inactive)	-1.28 (inactive)	-1.52 (inactive)
CAMIAGAHWGAGNASASA [HC334]	-0.899 (inactive)	-0.615 (inactive)	-0.232 (inactive)
CAVTRHADVIAGNASASA [HC727]	-0.38 (inactive)	1	-0.771 (inactive)
CARTGRACECAGNASASA [FS-2464]	-0.465 (inactive)	0.257 (inactive)	0.474 (inactive)
CAALLRTRRSAGNASASA [FS-972]	8.62 (active)	7.98 (active)	4.19 (active)
CAALVMAQLLAGNASASA [HC326]	0.829 (inactive)	0.666 (inactive)	-0.00652 (inactive)
CAALVVGVVCAGNASASA [HC1106]	-0.352 (inactive)	-0.584 (inactive)	-0.588 (inactive)
CAVTRRKGRCAGNASASA [FS-1294]	3.46	5.29 (active)	5.86 (active)
CAHFKRTRRSAGNASASA [FS-1532]	10.4 (active)	10.2 (active)	8.6 (active)
CAALVRTRRCAGNASASA [FS-214]	5.77 (active)	6.03 (active)	5.43 (active)
